Spn DPM-DC inh: S. pneumoniae DPM-DC inhibition; purified DPM-DC, PK/LDH coupled NADH fluorescence; calls only at 10 µM; 65,000 tested, 0.49% active; AID 556;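 active means the 320 compounds with the highest percent inhibition in the single-dose primary screen, excluding strongly autofluorescent ones, cut at about 32% in these data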;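 further: kinetic rate of NADH fluorescence loss reporting ADP formed by the decarboxylase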
A340 absorber: absorbance at 340 nm; compound absorbance at 340 nm, fold over control; fold change at 10 µM; 65,000 tested, under 10 active;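 active means at 10 µM dose, initial 340 nm absorbance at least 2 fold that of control wells; inactive means change under 2 fold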;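 further: initial absorbance extrapolated from kinetic A340 decline of NADH oxidation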
Spn PMK inh: blocks S. pneumoniae phosphomevalonate kinase; purified PMK, PK/LDH-coupled NADH absorbance 340 nm; inhibition, % at 10 µM; 65,000 tested, 0.49% active; AID 539;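 active means top-ranked compounds by inhibition in the single 10 µM screen, taking a fixed number of the strongest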
Fluor 339 460: intrinsic fluorescence of library compounds, ex339/em460 – biochemical, MLSMR library, data from DPM-DC assay, artefact control, profiling panel | AID 709 | compound autofluorescence, ex339/em460 nm, NADH buffer; active compounds read high; 1 = no-compound wells, NADH background | 65,000 tested, 5.5% active | fluorescence fold increase at 10 µM;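 active means at 10 µM, mean starting fluorescence two-fold or more over control wells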;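 further: signal is the first read of a kinetic run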
NADH coupling: inhibition of NAD/NADH coupling enzymes, library profiling. coupled PK/LDH NADH assays, four targets. IC50, µM (series often up to 10 µM). 65,000 tested, 0.02% active;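 active means single-dose screening hits from any of four coupled enzyme assays that gave an IC50 when retested across doses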;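 further: the DPM-DC format reads NADH fluorescence rather than 340 nm absorbance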
Spn MK inh: blocks S. pneumoniae mevalonate kinase; purified MK, PK/LDH-coupled NADH absorbance 340 nm; AID 555; 65,000 tested, 0.48% active; inhibition, % at 10 µM;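 active means ranked among the strongest by inhibition in the single 10 µM screen, a fixed top-ranked set picked for dose follow-up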
Hits are given with their value; 0 = inactive; - = no result given; + = active, no number. Rows were chosen to be rich in hits. Some 6.5% of all compounds tested hit in one or more screens of this group.

SMILES | Spn DPM-DC inh | A340 absorber | Spn PMK inh | Fluor 339 460 | NADH coupling | Spn MK inh
CCC(=O)Nc1ccc2oc(-c3ccccc3Br)nc2c1 | 0 | 0 | 0 | 0 | 0 | 0
Cc1ccc(S(=O)(=O)C2(C(=O)Nc3cccc(F)c3)CC2)cc1 | 0 | 0 | 0 | 0 | 0 | 0
Cc1c(C(=O)N2CCN(c3ccc(C(F)(F)F)cn3)CC2)oc2ccccc12 | 0 | 0 | 0 | 0 | 0 | 0
CCOC(=O)CSc1nc(-c2ccc3c(c2)OCO3)ccc1C#N | - | 0 | 0 | 2.2 | 0 | 0
Cc1noc(C)c1CSc1nnc(-c2ccccc2F)n1CCc1ccccc1 | 0 | 0 | 0 | 0 | 0 | 0
CC(C)COC(=O)n1ccc(C(=O)N2CCCCC2)n1 | 0 | 0 | 25 | 0 | 0 | 0
Cc1nc2c(-c3ccccc3)c(C)nn2c(C)c1CCC(=O)N1CCOCC1 | 0 | 0 | 0 | 0 | 0 | 0
CC(C)N(C(=O)Nc1ccc2nccnc2c1)C(C)C | - | 0 | 0 | 2.2 | 0 | 0
Cc1c(-c2ccccc2)c(P(=O)(N2CCOCC2)N2CCOCC2)c2ccccn12 | - | 0 | 0 | 5 | 0 | 0
CCOC(=O)N1CCC(N2Cc3cccc(C(=O)NCc4ccccn4)c3C2=O)CC1 | 0 | 0 | 0 | 0 | 0 | 0
Cc1ccc(Cn2cccc(NC(=O)c3ccco3)c2=O)cc1 | 0 | 0 | 0 | 0 | 0 | 0
O=S(=O)(NC1CCc2ccccc21)c1ccc(S(=O)(=O)N2CCCC2)cc1 (stereo not given) | 0 | 0 | 0 | 0 | 0 | 0
CCOC(=O)c1c(NC(=O)c2cccs2)sc(C)c1CC | - | 0 | 0 | 2.2 | 0 | 0
CCc1sc(C(=O)NC2CCN(C)CC2)cc1Br | 0 | 0 | 0 | 0 | 0 | 0
Cc1nc2ccc(C(C(F)(F)F)(C(F)(F)F)C(F)(F)F)cc2[nH]1 | 0 | 0 | 0 | 0 | 0 | 0
NC(=O)C1CCCN(C(=O)Nc2cccc3ccccc23)C1 (stereo not given) | 0 | 0 | 0 | 2.3 | 0 | 0
Cc1ccc(S(=O)(=O)c2c(N)n(/N=C/c3ccco3)c3nc4ccccc4nc23)cc1C | 0 | 0 | 0 | 3.2 | 0 | 0
COc1ccc(C2(C)NC(=O)N(Cc3cc(Cl)cc4c3OCOC4)C2=O)cc1OC (stereo not given) | 0 | 0 | 31.0 | 0 | 0 | 0
O=C(NC1CCCCC1)c1cnn2c(C(F)(F)F)cc(-c3ccco3)nc12 | 0 | 0 | 0 | 2.5 | 0 | 0
Cc1ccc(C2NC(=O)NC3=C2CCc2ccccc23)cc1 (stereo not given) | 0 | 0 | 0 | 2.6 | 0 | 0
CC1CCN(S(=O)(=O)c2cn(CC(=O)N3CCN(C)CC3)c(=O)c3ccccc23)CC1 | 0 | 0 | 0 | 0 | 0 | 0
CCC1(C)Cc2c(c(=O)n(-c3ccccc3)c3ncnc(N)c23)CO1 (stereo not given) | 0 | 0 | 0 | 0 | 0 | 0
CCc1cc2c(=O)c(-c3nc4ccccc4n3C)c(C)oc2c(CN2CCN(C)CC2)c1O | + | 0 | 0 | 3.5 | 0 | 0
Cc1ccc(-c2nc3ccccc3o2)cc1NC(=O)c1ccc2c(c1)OCO2 | 0 | 0 | 0 | 0 | 0 | 0
Cc1ccc(NC(=O)C(C)N2C(=O)c3ccccc3C2=O)cc1 (stereo not given) | 0 | 0 | 0 | 0 | 0 | 0
SMILES | Spn DPM-DC inh | A340 absorber | Spn PMK inh | Fluor 339 460 | NADH coupling | Spn MK inh
O=C(O)CNCC1COc2ccccc2O1 (stereo not given) | 0 | 0 | 0 | 0 | 0 | 0
O=C(C1CCN(Cc2ccc(OCc3ccccc3)cc2)CC1)N1CCCC1 | 0 | 0 | 34 | 0 | 0 | 59
Cc1ccc2cc3cc(C(=O)NCCCN4CCCCCC4)oc3nc2c1 | - | 0 | 0 | 5.1 | 0 | 0
Fc1cccc2sc(N3CCOCC3)nc12 | 0 | 0 | 0 | 0 | 0 | 0
CCC(=O)c1ccc(OCCSc2ncccn2)cc1 | 0 | 0 | 0 | 0 | 0 | 0
Cc1cc2n(n1)C(c1c[nH]c3ccccc13)Nc1ccccc1-2 (stereo not given) | 0 | 0 | 0 | 2.4 | 0 | 0
CCOC(=O)Nc1nnc(-c2cccc(OC)c2)s1 | - | 0 | 0 | 3.8 | 0 | 0
CCCCc1cc(=O)oc2c(CN3CCCC3)c(O)ccc12 | - | 0 | 0 | 2.4 | 0 | 0
COC(=O)c1cc(COc2ccc3ccc(=O)oc3c2)c(C)o1 | - | 0 | 0 | 2.1 | 0 | 0

Compound activity as filed in PubChem BioAssay.
